# Results filed as inconclusive are left out. Active and inactive are the calls of the source. How the source made its calls: active means hit-call score of the fitted dose curve at least 0.9, where 1 is the maximum; inconclusive means response in the unintended direction; inactive means score below 0.9.
# Biological target: Cellular tumor antigen p53 (Homo sapiens) (UniProt P04637)
# Assay: TOX21_p53_BLA_p4_ratio: Tox21 HCT-116 p53 Agonism Beta-lactamase Assay, Ratio, Phase 4 (AID 2283601)
# Source text: TOX21_p53_BLA_p4 is a cell-based, single-readout assay that uses HCT116, a human intestinal cell line, […] in a 1536-well plate.TOX21_p53_BLA_p4_ratio is an assay readout measuring reporter gene via receptor activity and designed using inducible reporter (beta lactamase induction) detected with GAL4 b-lactamase reporter gene. The signal is derived from the ratio of cleaved (ch2) to uncleaved (ch1)reporter gene substrate used as the measure of target activity.Data from the assay component TOX21_p53_BLA_p4_ratio was analyzed into 1 assay endpoint. This assay endpoint, TOX21_p53_BLA_p4_ratio, was analyzed in the positive analysis fitting direction relative to DMSO as the negative control and baseline of activity. Using a type of inducible reporter, gain-of-signal activity can be used to understand changes in the reporter gene as they relate to the gene TP53. Furthermore, this assay endpoint can be referred to as a primary readout, because this assay has produced multiple assay endpoints where this ratio serves a reporter gene function to understand target activity. To generalize the intended target to other relatable targets, this assay endpoint is annotated to the DNA binding intended target family, where the subfamily is tumor suppressor.
# Thawing Method: Place 14 mL of pre-warmed thaw medium into a 15 mL of conical tub. Remove the vial of cells to be thawed from liquid nitrogen and thaw rapidly by placing at 37C in a water bath with gentle agitation for 1-2 minutes. Decontaminate the vial by wiping with 70% ethanol before opening in a biological safety cabinet. Transfer the vial contents drop-wise into 14 mL of thaw medium in a sterile 15-mL conical tub. Centrifuge cells at 900 rpm for 4 minutes and resuspend in thaw medium. Transfer contents to the T75 tissue culture flask containing Thaw Medium and place flask in a humidified 37C/5% CO2 incubator. Switch to growth medium at first passage.Propagation Method: Aspirate medium, rinse once in DPBS, add 0.25% Trypsin/EDTA and swirl to coat the cell evenly. Add an equal volume of Growth Medium to inactivate Trypsin after 2-3 minutes incubation at 37C. Centrifuge cells at 900 rpm for 4 minutes and resuspend in growth medium. Cell should be passage or fed at least twice a week.Assay Protocol: Harvest cells from culture in growth medium and resuspend in assay medium. 2.2 Dispense 4000 cells/5 uL/well into 1536-well black/clear bottom plates using a Multidrop dispenser. After the cells were incubated at 37C for 5 hours, 23 nL of compounds dissolved in DMSO were transferred to the assay plate by a PinTool resulting in a 217-fold dilution. Incubate the plates for 16 hours at 37C, 5% CO2. Add 1 uL of 6X LiveBLAzer FRET B/G (CCF4-AM) Substrate Mixture to each well using a BioRAPTR dispenser and incubate the plates at room temperature for 2 hours. Measure fluorescence intensity at 460 and 530 nm emission and 405 nm excitation by an Envision detector. Data is expressed as the ratio of 460nm/530nm emissions. Add 4 uL of Cell-titer Glo to each well using BioRAPTR and incubate the plates at room temperature for 2 hours. Measure fluorescence intensity by a VewLux plate reader.
# Sequence of Cellular tumor antigen p53 (Homo sapiens) (P04637 whole entry, looked up): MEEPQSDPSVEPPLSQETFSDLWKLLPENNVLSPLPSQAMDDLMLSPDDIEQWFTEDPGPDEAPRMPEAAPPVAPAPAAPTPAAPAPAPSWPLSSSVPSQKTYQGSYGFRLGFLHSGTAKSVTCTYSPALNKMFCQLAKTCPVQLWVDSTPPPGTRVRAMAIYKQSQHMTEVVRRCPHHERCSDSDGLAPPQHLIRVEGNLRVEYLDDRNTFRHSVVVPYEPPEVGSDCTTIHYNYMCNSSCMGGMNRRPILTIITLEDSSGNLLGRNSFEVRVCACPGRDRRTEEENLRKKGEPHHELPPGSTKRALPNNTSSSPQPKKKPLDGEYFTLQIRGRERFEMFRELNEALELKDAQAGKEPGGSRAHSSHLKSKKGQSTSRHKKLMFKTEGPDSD
SMILES,outcome,AC50
CC(C)(C)C(=O)NCCCC(=O)O,inactive,
Cc1cnc(C)c(C)n1,inactive,
CC(=O)N[C@@H](CC(=O)N[C@@H](CCC(=O)O)C(=O)O)C(=O)O,inactive,
OCC(O)CN1CCN(c2ccccc2)CC1 (stereo not given),inactive,
S=C(SSSSSSC(=S)N1CCCCC1)N1CCCCC1,inactive,
CCCCOC(=O)CCS,inactive,
CC1OCCC1=O (stereo not given),inactive,
CC(COc1ccccc1)NC(C)C(O)c1ccc(O)cc1 (stereo not given),inactive,
COc1ccc(C=NNC(=O)c2ccncc2)c(C(=O)O)c1OC,inactive,
COCc1ccc(COC)cc1,inactive,
CC(C)OC(=O)C(C(=O)OC(C)C)=C1SC=CS1,inactive,
C=CCSSSCC=C,inactive,
Cc1ccccc1C(=O)O,inactive,
O=C(CCN1CCC(c2ccccc2)C1)c1ccc2c(c1)OCCO2 (stereo not given),inactive,
C=CC(=O)OCCOCCOC(=O)C=C,inactive,
CCN(CC)CCOC(=O)C1(c2ccccc2)CCCC1,inactive,
CC(C)(C)c1ccc(C=O)cc1,inactive,
Cc1cc(OI)c(C(C)C)cc1-c1cc(C(C)C)c(OI)cc1C,inactive,
CO[C@@]1(NC(=O)C2SC(=C(C(N)=O)C(=O)O)S2)C(=O)N2C(C(=O)O)=C(CSc3nnnn3C)CS[C@@H]21 (stereo not given in full),inactive,
O=C(CN1CCNCC1)NC1CCCCC1,inactive,

SMILES,outcome,AC50
COc1cc2nc(N3CCN(C(=O)c4ccco4)CC3)nc(N)c2cc1OC,inactive,
Nc1nc(N)c(-c2ccccc2)s1,inactive,
NC(=O)Cc1cccc2ccccc12,inactive,
CC(=O)OCC(=O)[C@@]1(O)CC[C@H]2[C@@H]3CCC4=CC(=O)CC[C@]4(C)C3=CC[C@@]21C,inactive,
CCCCNc1c(C(=O)OCC)c(C)nc2c1cnn2CC,inactive,
OC[C@H]1O[C@@H](OCCc2ccc(O)cc2)[C@H](O)[C@@H](O)[C@@H]1O,inactive,
O=C(Nc1cccc(C2=NCCN2)c1)Nc1cccc(C2=NCCN2)c1,inactive,
NC(=O)[C@@H]1C[C@]2(NC(=O)NC2=O)c2cc(F)ccc2O1,inactive,
CC/C(=C(/CC)c1ccc(OP(=O)(O)O)cc1)c1ccc(OP(=O)(O)O)cc1,inactive,
O=C(c1ccc(F)cc1)C1CCN(CCn2c(=S)[nH]c3ccccc3c2=O)CC1,inactive,
CC(C)NCC(O)COc1ccccc1-n1cccc1 (stereo not given),inactive,
Cc1ccc(N(CC2=NCCN2)c2cccc(O)c2)cc1,,30.4 µM (active)
Nc1nc(N)nc(-c2cc(Cl)ccc2Cl)n1,inactive,
CCN(C)C(=O)Oc1cccc([C@H](C)N(C)C)c1,inactive,
NC(=O)c1cn(Cc2c(F)cccc2F)nn1,inactive,
CC(C)(C)NCC(O)COc1cccc2c1CCC(=O)N2 (stereo not given),inactive,
CC(=O)OCC1=C(C(=O)O)N2C(=O)[C@@H](NC(=O)Cc3ccccc3)[C@H]2SC1,inactive,
NS(=O)(=O)c1ccccc1Cl,inactive,
O=c1c(O)c(O)c1=O,inactive,
CCOc1cc(N)c(Cl)cc1C(=O)NCC1CN(Cc2ccc(F)cc2)CCO1 (stereo not given),inactive,
